# Compound activity as filed in PubChem.
# IL-1B inflam inh = inhibitors of inflammasome signaling (IL-1 beta secretion); THP-1 LPS/ATP IL-1B secretion, AlphaLISA, 16 h; stronger effect = lower value; activity change, % at 57.5 µM; actives 4.7% (n = 360,000); AID 743279; in the data active means activity change below about -50%; inconclusive means mostly about -30% to -49%; further: on the % scale 0 is the no-effect control and ±100 the full control effect
#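 THP-1 cells pretreated 1 hr with compounds (up to 57.5 uM final), then stimulated with LPS (250 ng/mL final) plus ATP (1.25 mM final); secreted IL-1B measured by AlphaLISA after 16 hr, decreased signal indicating inhibition.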
# DT40 TDP1 no CPT = qHTS for Inhibitors of human tyrosyl-DNA phosphodiesterase 1 (TDP1): qHTS in cells in absence of CPT. DT40 Tdp1-/- hTDP1 cells, no CPT, ATP luminescence, 48 h. Potency, µM (doses to about 46.2 µM), without a hit: at the top dose activity change, negative = growth inhibition, usual class: inhibitors. actives 15% (n = 420,000); further: potency means the concentration at half of the fitted maximal effect; on the % scale 0 is the no-effect control and ±100 the full control effect; nearly all actives have a fitted effect of over 55% in size
#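 A cellular qHTS used chicken DT40 cells lacking endogenous Tdp1 but carrying stably transfected human TDP1. Compounds were applied without camptothecin, and cell growth kinetics were judged by ATP-dependent luminescence after ≥48 hr.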
# HepG2 tox = kills HepG2 cells in TGF-b inhibitor counter-screen. HepG2 CAGA-GFP viability, ATP luminescence, 18 h. Potency, µM (doses to about 46.1 µM), inactives show at the top dose activity change, negative = cytotoxicity, hits mostly cytotoxic. actives 0.76% (n = 410,000). AID 588856; further: potency means the concentration at half of the fitted maximal effect
#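 CellTiter-Glo luminescence gave cytotoxicity after 18 hours at 37 degrees C. The cells were HepG2 CAGA-GFP in 1% FBS DMEM, stimulated with 500 pg/mL TGF-beta after compound addition. %Activity was normalised to no-cell wells (complete cell-killing) and DMSO (no toxicity), and curves were fitted and classified.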
# TDP1 inh = blocks human tyrosyl-DNA phosphodiesterase 1 | Q9NUW8 | recombinant TDP1, AlphaScreen DNA substrate cleavage | Potency, µM (top dose mostly 130 µM), for inactives: top-dose activity change, negative = inhibition, hits mostly inhibitors | actives 0.28% (n = 350,000) | AID 485290; further: potency means the concentration at half of the fitted maximal effect; on the % scale 0 is the no-effect control and ±100 the full control effect; nearly all actives have a fitted effect of over 40% in size
# Target sequence (Q9NUW8 whole entry, looked up): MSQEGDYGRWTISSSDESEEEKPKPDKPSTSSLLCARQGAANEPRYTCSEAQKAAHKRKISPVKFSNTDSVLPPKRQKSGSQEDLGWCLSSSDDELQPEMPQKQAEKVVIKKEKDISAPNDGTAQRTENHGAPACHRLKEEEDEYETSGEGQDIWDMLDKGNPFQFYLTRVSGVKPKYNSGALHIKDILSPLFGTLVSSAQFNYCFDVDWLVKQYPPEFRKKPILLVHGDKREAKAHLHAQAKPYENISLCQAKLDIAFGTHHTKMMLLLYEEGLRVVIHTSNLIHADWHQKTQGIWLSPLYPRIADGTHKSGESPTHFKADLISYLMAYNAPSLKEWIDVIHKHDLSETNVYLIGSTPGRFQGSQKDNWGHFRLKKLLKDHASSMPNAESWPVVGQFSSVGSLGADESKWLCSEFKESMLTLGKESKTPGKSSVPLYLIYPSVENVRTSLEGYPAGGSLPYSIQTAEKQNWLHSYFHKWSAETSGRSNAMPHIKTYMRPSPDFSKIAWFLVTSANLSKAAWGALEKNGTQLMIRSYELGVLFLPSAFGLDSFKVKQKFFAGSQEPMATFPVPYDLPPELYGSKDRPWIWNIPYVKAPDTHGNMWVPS
#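 AlphaScreen read-out: signal falls as enzyme removes the 3' tyrosine-FITC from a 5'-biotinylated DNA oligo (15 nM, 5 min, RT). Enzyme was E. coli-made recombinant Tdp1 at 1 nM, exposed to compound for 15 min beforehand; beads 10 ug/ml, 10 min.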
# TGFb SMAD3 inh = blocks TGF-b signaling | Potency, µM (series often up to 46.1 µM), for inactives: top-dose activity, negative = inhibition, usual class: inhibitors | actives 1.2% (n = 410,000) | AID 588855 | HepG2 CAGA-GFP TGF-b/SMAD3 reporter, GFP fluorescence, 18 h; TGF-beta stimulated, 500 pg/mL final; further: potency means the concentration at half of the fitted maximal effect; on the % scale 0 is the no-effect control and ±100 the full control effect; nearly all actives have a fitted effect of over 65% in size
#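 Using HEPG2 CAGA-GFP reporter cells at 1000 cells/well, we pinned test compounds, stimulated with recombinant TGF-beta (500 pg/mL final) and measured total well GFP after 18 h.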
# DT40 TDP1 CPT = DT40-hTDP1 cell growth loss with CPT. chicken DT40 Tdp1-/-;hTDP1 cells + 20 nM CPT, ATP luminescence, 48 h. Potency, µM (titrated, usually from 46.2 µM), inactives show top-dose activity change, negative = growth inhibition, usual class: inhibitors. actives 12% (n = 420,000); further: potency means the concentration at half of the fitted maximal effect; on the % scale 0 is the no-effect control and ±100 the full control effect; nearly all actives have a fitted effect of over 55% in size
#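 Cell growth measured by CellTiter-Glo luminescence after a minimum 48 h, 37 C compound exposure with 20 nM CPT in Tdp1-knockout DT40 cells stably expressing hTDP1, seeded 400/well; qHTS titration format.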
# * marks the source's active call; other numbers are inactive results; ? = inconclusive; · = not tested or not shown; ! = not active in a repeat; [ ] = another dose, or the depositor's remark. Most compounds without a hit are left out; they make up all but 18% or so of the library. Unless noted, the call rests on the fitted dose curve; in most records, active means well fitted curve in the direction sought with a large enough effect; inconclusive means small, poorly fitted or top-dose-only effect, or another doubt; inactive means no such curve, though single readings can be large; an effect the other way counts as inactive or inconclusive.
SMILES,IL-1B inflam inh,DT40 TDP1 no CPT,HepG2 tox,TDP1 inh,TGFb SMAD3 inh,DT40 TDP1 CPT
CCc1ccccc1N(C)C(=O)C1CCCN(c2ncnc3c2nc2n3CCCCC2)C1 (stereo not given),·,4.1µM*,-19%,6%,?,18µM*
CC(C)n1c(SCC(=O)N2CCN(C)CC2)nc2c1c(=O)n(C)c(=O)n2C,-6,-9%,-34%,·,2%,-2%
CCOC(=O)[C@]12CCC=C1N(CCC1=CCCCC1)C(=O)[C@H](CC(=O)NCc1ccc(OC)c(OC)c1)C2,-7,-29%,·,·,·,?
COc1ccc(F)cc1-c1cc(NC=O)c2ncc(-c3cccc(C(=O)N(C)C)c3)n2c1,-15,23µM*,-28%,·,-5%,?
CCOc1ccc2nc(/N=C/c3c(C)[nH]n(-c4ccc(C)cc4)c3=O)sc2c1,-6,?,-76%,8%,4%,16µM*
O=c1[nH]c(Cl)nc2c1ncn2C1OC(CO)C(O)C1O (stereo not given),·,6%,·,-8%[56.1 µM],·,9%
COc1ccc(NC(=O)CN(c2ccc([N+](=O)[O-])cc2)S(=O)(=O)c2ccccc2)c(OC)c1,-1,?,18%,-1%,-12%,?
O=c1c(CCc2ccccc2)nc2cnc(N3CCNCC3)nc2n1Cc1ccc(F)cc1,·,?,·,·,·,1µM*
O=C(CCC(=O)N1CCN(c2ccccn2)CC1)Nc1nnc(C(F)(F)F)s1,19,-13%,4%,·,11%,-12%
CCn1c(/C=C\c2ccccc2C)nc2ccccc2c1=O,-15,13µM*,-15%,0%,-29%,23µM*
CC(=O)[C@@]1(O)C(C)CC2C3C=C(C)C4=Cc5c(cnn5-c5ccccc5)C[C@]4(C)C3C(O)C[C@@]21C (stereo not given in full),-91*,5.2µM*,-36%,6%,?,4.6µM*
CN(C)CCNC(=O)CCCN1C(=O)c2cccnc2Oc2ccc(Cl)cc21,·,-15%,8%,5%,1%,1%
CCOC(=O)c1[nH]c2ccc(OC)cc2c1NC(=O)c1cccc(OC)c1,-16,?,-12%,2%,13%,23µM*
CC(C)c1nnc(N2C(=O)c3oc4ccccc4c(=O)c3C2c2ccccc2F)s1 (stereo not given),·,-27%,11%,0%,2%,?
O=C(COc1ccc(Cl)cc1Cl)N1CCCN(C(=O)COc2ccc(Cl)cc2Cl)CC1,-76*,?,-9%,1%,-8%,?
Cc1noc(C)c1CSCC(=O)N(C)CC(=O)Nc1ccccc1Cl,-3,-8%,3%,1%,9%,-7%
CC(O)CNc1nc2c(c(=O)n(Cc3ccc(Cl)cc3)c(=O)n2C)n1C (stereo not given),-11,?,-14%,9%,-4%,?
CC(C)(C)c1nn(-c2ccccc2)c2[nH]c(=O)c(C=O)cc12,35,?,1%,3%,-25%,?
O=C(CN1CCN(c2ccc(Cl)cc2)CC1)NCc1ccccc1,-61*,?,-28%,-3%,-28%,?
CC(C)CCN(CC(=O)NCc1ccc(F)cc1)S(=O)(=O)c1ccccc1F,-80*,?,4%,·,3%,23µM*
CCOc1cc(/C=N/n2cnnc2)ccc1OCC(=O)Nc1ccccc1OC,-4,8.2µM*,8%,7%,2%,-8%
Cc1ccc(NC(=O)c2cncc(Br)c2)cc1S(=O)(=O)N(C)C,-6,15µM*,-2%,-1%,-6%,?
CCOC(=O)CNC(c1ccccc1)c1cc(Br)ccc1NC(=O)c1ccc(Cl)cc1 (stereo not given),·,6.5µM*,8%,1%[12.3 µM],14%,10µM*
CCN1C(=O)/C(=C/c2ccc(C)s2)SC1=Nc1ccc(OC)cc1,-15,9.2µM*,-4%,2%,6%,9.2µM*
O=S(=O)(NCc1ccncc1)c1ccc(Br)s1,-9,2.6µM*,-28%,5%,?,1.8µM*
SMILES,IL-1B inflam inh,DT40 TDP1 no CPT,HepG2 tox,TDP1 inh,TGFb SMAD3 inh,DT40 TDP1 CPT
O=C(Nc1ccc(Cl)c(C(F)(F)F)c1)C1Cc2c(-c3ccc4c(c3)OCO4)ccnc2O1 (stereo not given),-3,?,-31%,·,11µM*,23µM*
COc1ccc(C2CC23N=C(c2ccccc2)OC3=O)cc1 (stereo not given),?,?,-1%,5%,-7%,18µM*
COc1cc(S(=O)(=O)n2ccc(C)n2)c(C)cc1C,18,9%,2%,·,-6%,-16%
Cc1ccc(C)c(S(=O)(=O)NCc2ccc(C(=O)N3CCCCC3C)cc2)c1 (stereo not given),-10,23µM*,-22%,4%,-14%,?
CCOc1ccccc1CNC(=O)c1ccc2c(c1)N(CC)CCS2,-23,9.2µM*,-51%,5%,-15%,15µM*
CCC(=O)N1CCN(c2ccc(Cl)cc2NC(=O)Cc2ccc(Cl)cc2)CC1,?,?,0%,0%,-19%,?
CCOc1ccccc1CNC(=O)c1ccc(NC(=O)N2CC(C)Sc3ccccc32)cc1 (stereo not given),·,7.3µM*,-19%,3%,-17%,13µM*
